# Screening data deposited in PubChem BioAssay by Johns Hopkins Ion Channel Center.
# CHT block – inhibitors of human choline transporter CHT; High affinity choline transporter 1 (Homo sapiens), Q9GZV3; CHT-expressing cells, membrane potential dye, choline response; stronger effect = lower value; B-score at 10 µM; 310,000 compounds, 0.86% hits;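 active = B-score over 3 SD under the library average, and starting fluorescence ratio not unusually high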;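 also: choline stimulus applied at its EC90 after an EC20 pre-addition; B-score computed on integrated fluorescence ratio after choline addition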
# Target sequence (Q9GZV3 whole entry, looked up): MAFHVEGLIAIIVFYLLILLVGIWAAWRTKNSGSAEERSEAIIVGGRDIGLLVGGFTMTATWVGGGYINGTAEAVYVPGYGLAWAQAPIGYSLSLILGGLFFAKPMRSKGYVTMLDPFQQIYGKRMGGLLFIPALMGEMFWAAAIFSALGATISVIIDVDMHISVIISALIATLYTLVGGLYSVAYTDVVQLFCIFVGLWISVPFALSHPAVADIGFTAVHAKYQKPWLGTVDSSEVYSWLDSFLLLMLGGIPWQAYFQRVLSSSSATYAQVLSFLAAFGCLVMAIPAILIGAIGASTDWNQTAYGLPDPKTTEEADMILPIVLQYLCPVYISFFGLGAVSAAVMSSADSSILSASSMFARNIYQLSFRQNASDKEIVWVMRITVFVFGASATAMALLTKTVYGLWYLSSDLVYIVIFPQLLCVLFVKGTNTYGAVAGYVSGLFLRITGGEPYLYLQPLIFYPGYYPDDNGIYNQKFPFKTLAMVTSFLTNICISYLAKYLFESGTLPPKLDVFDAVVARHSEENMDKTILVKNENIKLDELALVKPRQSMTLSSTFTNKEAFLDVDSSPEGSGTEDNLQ
# CHT allo act – CHT positive allosteric modulators, primary screen, cell-based, membrane potential dye, choline EC20; High affinity choline transporter 1 (Homo sapiens), Q9GZV3; CHT-expressing cells; stronger effect = higher value; LV-AA mutant CHT in HEK293 cells; B-score at 10 µM; 310,000 compounds, 0.49% hits;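 active = initial fluorescence not abnormally high and integrated response B-score, plate-corrected, over 3 SD above library mean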
# TMEM16A act – TMEM16A chloride channel activators or potentiators, primary screen, cell-based, HTS. Anoctamin-1 (Mus musculus), Q8BHY3. HEK293 TMEM16A/YFP-H148Q/I152L, iodide quench fluorescence; stronger effect = lower value. B-score at 10 µM. 340,000 compounds, 0.3% hits. AID 623877, 2012;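 active = fluorescence-ratio B-score plate-corrected deviation score at least 3 library SD below zero, with starting fluorescence score within 5 deviations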;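 also: channel opened by trigger with iodide after compound preincubation; score built on the fluorescence ratio of max minus min over baseline; more negative score means more quench and so TMEM16A activation or potentiation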
# TMEM16A inh – TMEM16A chloride channel inhibitors, primary screen, cell-based, HTS; Anoctamin-1 (Mus musculus), Q8BHY3; HEK293 TMEM16A/YFP iodide influx fluorescence, ionomycin; normalized B-score (activity score, 25-100; higher = stronger inhibition) at 10 µM; 310,000 compounds, 1.2% hits; AID 588511, 2011;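 active = ratio plate-corrected score three or more library SD toward inhibition, starting fluorescence score within five deviations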;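 also: score derived from kinetic fluorescence span divided by baseline fluorescence per well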
# TMEM16A reconf – TMEM16A chloride channel inhibitors, confirmation, cell-based, re-confirmation | shares compounds with TMEM16A inh | HEK293 TMEM16A/YFP-H148Q, iodide quench fluorescence; ionomycin added to raise cell calcium | inhibition, % at 10 µM | 2,300 compounds, 39% hits | AID 652189, 2013;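 active = mean duplicate percent inhibition, scaled so buffer wells are 0 and the reference blocker 100, over three buffer SD above buffer mean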
# HEK293 Ca mobil – calcium mobilization in TMEM16A/YFP HEK293 cells, confirmation, counter-screen for TMEM16A inhibitor project. Fluo4 calcium mobilization. shares compounds with TMEM16A inh. 2,300 compounds, 2% hits. calcium response (% of ionomycin), % at 10 µM;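 active = duplicate-averaged calcium signal over 20% of the ionomycin maximum, relative to buffer baseline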;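 also: each well's signal is peak minus trough fluorescence divided by its pre-addition baseline; 0% = buffer wells and 100% = ionomycin wells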
# YFP-HEK293 quench – iodide YFP quench changes in parental YFP-HEK293, counter-screen for TMEM16A inhibitor project, cell-based; shares compounds with TMEM16A inh; 2,300 tested, under 10 active; YFP ratio F(max-min)/F0 at 10 µM; ionomycin;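 active = yellow fluorescent protein signal ratio exceeding the buffer control mean by over 5 SD of those controls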;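 also: ratio is mean of duplicate wells from kinetic YFP trace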
# ClC-1 rat inh – ClC-1 chloride channel inhibition, selectivity assay for TMEM16A inhibitor project, cell-based, voltage-dependent ClC-1. AID 652236, 2013. shares compounds with TMEM16A inh. CHO ClC-1-YFP, iodide influx fluorescence quench; iodide control reads 0, buffer control 100. ratio percent, % at 10 µM. 2,300 tested, under 10 active;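 active = duplicate-mean ratio percent above the mean of iodide-only control wells, which defines zero, plus 5 of their SD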;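 also: higher percent means stronger block of ClC-1 iodide influx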
# An asterisk follows results filed as active; i = inactive; / = no result given. Hits are enriched below; roughly 2.3% of the tested compounds scored in any of these assays.
SMILES,CHT block,CHT allo act,TMEM16A act,TMEM16A inh,TMEM16A reconf,HEK293 Ca mobil,YFP-HEK293 quench,ClC-1 rat inh
Fc1ccc(-c2cc(C(F)(F)C(F)F)[nH]n2)cc1,i,i,i,100*,54.5%*,i,-1.07,-7.0
O=C(CN1CCN(C(=O)CCC(=O)N2CCC(c3ccccc3)=N2)CC1)Nc1ccc(F)cc1,/,/,i,/,/,/,/,/
COc1cccc(C(C[N+](=O)[O-])c2c(C)[nH]n(-c3ccccc3)c2=O)c1 (stereo not given),i,i,i,i,/,/,/,/
CCOC(=O)c1nn(-c2ccccc2)c2nnc(Cc3ccc(Cl)cc3)c(=O)n12,i,i,i,i,/,/,/,/
CCOCCCNC(=S)N1CCN(c2nc(-c3ccc(F)cc3)cs2)CC1,i,i,i,100*,31.0%*,i,-0.987,-23.5
COc1ccc(OC)c(-c2cc(C3CCN(c4cc(Cl)nc(N)n4)CC3)[nH]n2)c1,i,i,i,100*,i,i,-1.24,-19.5
CCN(CC)Cc1c(O)ccc2occ(C(=O)c3ccccc3)c12,i,i,i,i,/,/,/,/
C=CCn1c(SC(C)C(=O)c2c(N)n(C)c(=O)n(C)c2=O)nnc1-c1ccoc1C (stereo not given),/,/,i,/,/,/,/,/
CC(C)N(Cc1ccccc1)C(=O)COC(=O)c1ccc(O)cc1,/,/,i,/,/,/,/,/
COc1ccccc1-c1noc(-c2ccccc2C(=O)Nc2cccnc2)n1,i,i,i,i,/,/,/,/
CC(NCCc1ccc(O)cc1)C(O)c1ccc(O)cc1 (stereo not given),i,i,i,100*,i,i,-0.919,-10.0
OC(CN1CCN(c2cccc(Cl)c2)CC1)c1ccccc1 (stereo not given),i,i,i,i,/,/,/,/
C/C=C1\COC(C(=O)NCc2cccc(OC)c2OC)(C(F)(F)F)C=C1C=C1CCCCC1 (stereo not given),i,i,i,25*,i,i,-1,-13.5
OCCCn1c(-c2ccccc2)csc1=Nc1ccccc1,i,i,i,100*,28.0%*,i,-1.04,-8.5
O=S(=O)(Nc1nc2ccccc2nc1N1CCc2ccccc2C1)c1ccc(Cl)cc1,i,i,i,25*,50.5%*,i,-0.792,-16.5
CCn1cc(C(=O)NCc2ccccn2)c(=O)c2cc(F)c(N3CCN(C)CC3)cc21,i,i,i,i,i,i,-1.25,-0.5
Cc1onc(-c2c(F)cccc2Cl)c1C(=O)Nc1nc2c(s1)CCCC2,i,i,i,100*,i,i,-1.02,-9.0
OCCCNC(=S)Nc1ccc2nc(-c3ccccn3)c(-c3ccccn3)nc2c1,i,i,i,i,/,/,/,/
CC(NC(=O)c1cccc(OC2CCN(C3CCN(C)CC3)CC2)c1)c1ccccc1 (stereo not given),i,i,i,i,/,/,/,/
CC(C)Cc1ccc(CN2CCCC(NC(=O)c3ccnn3C)C2)cc1 (stereo not given),i,i,i,25*,i,i,-1.24,-8.0
Cc1oc(-c2cccc(Cl)c2)nc1CN1CCC(C(=O)NCc2ccco2)CC1,i,i,i,i,/,/,/,/
O=C(OCCN1CCN(c2ncc(C(F)(F)F)cc2Cl)CC1)c1ccc(Cl)cc1,i,i,i,100*,i,i,-1.1,-6.5
CC(=O)N(Cc1ccco1)C1(C(=O)NC2CCCCC2)CCCCC1,i,i,i,i,/,/,/,/
OC(COC(c1ccccc1)c1ccccc1)CN1CCN(c2cccc(Cl)c2)CC1 (stereo not given),i,i,i,25*,i,i,-0.896,-9.5
